{
  "source": "paper PMC4336329",
  "about": "(PLoS ONE, 2015)",
  "note": "The whole screen tested about 310,000 compounds, of which about 14,000 (4.5%) showed an effect of 50% or more. Effects have a minus sign here. The sample holds strong results, similar compounds and a random draw of the others, so the mix is not that of the screen.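 Note: peak tail current of the secondary pulse compared with the same well before compound.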",
  "data": [
    {"target": "human ether-à-go-go-related gene (hERG) potassium channel (human, UniProt Q12809)", "sequence (Q12809 whole entry, looked up)": "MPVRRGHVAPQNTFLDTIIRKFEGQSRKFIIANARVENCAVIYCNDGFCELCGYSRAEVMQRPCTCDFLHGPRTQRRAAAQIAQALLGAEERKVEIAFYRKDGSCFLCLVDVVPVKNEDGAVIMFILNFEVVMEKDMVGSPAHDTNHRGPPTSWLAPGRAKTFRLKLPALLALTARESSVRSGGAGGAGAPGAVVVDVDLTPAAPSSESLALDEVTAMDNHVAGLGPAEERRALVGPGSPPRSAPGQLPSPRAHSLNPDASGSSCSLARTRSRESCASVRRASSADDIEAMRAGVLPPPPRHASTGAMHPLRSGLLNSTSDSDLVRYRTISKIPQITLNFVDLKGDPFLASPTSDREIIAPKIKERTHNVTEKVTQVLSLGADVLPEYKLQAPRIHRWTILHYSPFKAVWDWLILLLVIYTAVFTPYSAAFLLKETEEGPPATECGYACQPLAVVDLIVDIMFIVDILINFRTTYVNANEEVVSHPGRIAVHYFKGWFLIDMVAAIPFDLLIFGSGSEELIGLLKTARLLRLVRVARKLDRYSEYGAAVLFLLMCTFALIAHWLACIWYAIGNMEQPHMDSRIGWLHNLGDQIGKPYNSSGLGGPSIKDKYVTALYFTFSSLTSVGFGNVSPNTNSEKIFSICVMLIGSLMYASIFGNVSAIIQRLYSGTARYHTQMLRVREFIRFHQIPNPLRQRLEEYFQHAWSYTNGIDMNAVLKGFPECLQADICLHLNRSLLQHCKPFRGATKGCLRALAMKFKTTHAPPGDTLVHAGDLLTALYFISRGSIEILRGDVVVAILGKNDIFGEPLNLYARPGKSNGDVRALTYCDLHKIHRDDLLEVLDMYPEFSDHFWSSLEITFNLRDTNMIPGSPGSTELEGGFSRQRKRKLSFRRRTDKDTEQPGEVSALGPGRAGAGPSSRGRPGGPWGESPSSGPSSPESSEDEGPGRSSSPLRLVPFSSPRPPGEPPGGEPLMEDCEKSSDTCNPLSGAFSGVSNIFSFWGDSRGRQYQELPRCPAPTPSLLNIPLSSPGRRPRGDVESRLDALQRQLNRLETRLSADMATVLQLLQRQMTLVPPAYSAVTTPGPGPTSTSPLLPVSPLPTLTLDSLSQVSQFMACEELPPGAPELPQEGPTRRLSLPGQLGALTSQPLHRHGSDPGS", "assay": "primary screen, population patch clamp on CHO cells stably expressing hERG; higher = less effect of the substance", "units": {"hERG current change (%, negative = inhibition) at 10uM": "%"}, "values": [
      {"compound": "Clc1ccc(-c2nnc3sc(Cc4cccs4)nn23)cc1", "hERG current change (%, negative = inhibition) at 10uM": 4.77},
      {"compound": "Cc1coc2c(C)c3oc(=O)c(CCC(=O)NCCN4CCOCC4)c(C)c3cc12", "hERG current change (%, negative = inhibition) at 10uM": -24.6},
      {"compound": "Cc1ccc2nc(CCl)[n+]([O-])c(-c3ccccc3)c2c1", "hERG current change (%, negative = inhibition) at 10uM": 1.16},
      {"compound": "Cc1ccc2c(c1)NCCO2", "hERG current change (%, negative = inhibition) at 10uM": 4.46},
      {"compound": "COc1cccc(OCC(O)CN2CC(C)CC(C)C2)c1.Cl", "note": "(centres unmarked)", "hERG current change (%, negative = inhibition) at 10uM": -13.5},
      {"compound": "CC(C)CCNC(=O)CCCc1ccccc1", "hERG current change (%, negative = inhibition) at 10uM": 14.5},
      {"compound": "CCN(CC)S(=O)(=O)c1cccc(C(=O)Nc2ccc(C#N)cc2)c1", "hERG current change (%, negative = inhibition) at 10uM": -77.3},
      {"compound": "CC1CC(C)CN(CC(O)COc2ccc3c(c2)CCC3)C1.Cl", "note": "(centres unmarked)", "hERG current change (%, negative = inhibition) at 10uM": -53.2},
      {"compound": "COC(=O)c1sc(SC)c2c1CC(C)(C)C/C2=N/O", "hERG current change (%, negative = inhibition) at 10uM": 10.6},
      {"compound": "O=C(Nc1ccccc1C(=O)Nc1ccccc1C(=O)O)c1ccccc1", "hERG current change (%, negative = inhibition) at 10uM": 20.5},
      {"compound": "COc1ccc(OC)c(CN2CCN(C(=O)c3ccc(NS(=O)(=O)c4cccc([N+](=O)[O-])c4)cc3)CC2)c1", "hERG current change (%, negative = inhibition) at 10uM": -70.6},
      {"compound": "Cc1cccc(N(CC(=O)N2CCOCC2)S(C)(=O)=O)c1", "hERG current change (%, negative = inhibition) at 10uM": 6.69},
      {"compound": "COc1ccc(Cl)cc1NC(=O)CN1CCC(n2nnc3cc(F)ccc32)CC1", "hERG current change (%, negative = inhibition) at 10uM": -7.93},
      {"compound": "CCC(=O)NCCc1nc2cc(NC(=O)Nc3ccccc3)ccc2n1C", "hERG current change (%, negative = inhibition) at 10uM": 18.8},
      {"compound": "COc1ccc(CCNC(=O)COC(=O)/C=C/c2ccc(OC)c(OC)c2)cc1", "hERG current change (%, negative = inhibition) at 10uM": -16},
      {"compound": "COc1ccc(CC2(CO)CCN(C(C)COc3ccccc3)CC2)cc1", "note": "(centres unmarked)", "hERG current change (%, negative = inhibition) at 10uM": -82},
      {"compound": "Cc1ccc(/C=C2\\C(=N)N3N=C(CC(=O)N4CCCCC4)SC3=NC2=O)cc1", "hERG current change (%, negative = inhibition) at 10uM": 17.4},
      {"compound": "Cc1cc(C)c2sc(N(CCCN(C)C)C(=O)c3ccc(S(=O)(=O)N4CCCc5ccccc54)cc3)nc2c1.Cl", "hERG current change (%, negative = inhibition) at 10uM": 0.702},
      {"compound": "Nc1cc(C(=O)N2CCN(c3ccc([N+](=O)[O-])cc3)CC2)ccc1N1CC2CC(C1)c1cccc(=O)n1C2", "note": "(centres unmarked)", "hERG current change (%, negative = inhibition) at 10uM": -35.3},
      {"compound": "COc1ccc(OCC(=O)Nc2c(C(=O)N3CCC(N4CCCCC4)CC3)oc3ccccc23)cc1", "hERG current change (%, negative = inhibition) at 10uM": -87.7},
      {"compound": "CCOC(=O)C1CCN(C(=O)c2cccc(S(=O)(=O)N3c4ccccc4CC3C)c2)CC1", "note": "(centres unmarked)", "hERG current change (%, negative = inhibition) at 10uM": -35.7},
      {"compound": "Cc1ccc(OCC(O)CN2CCN(Cc3ccc4c(c3)OCO4)CC2)cc1C.Cl", "note": "(centres unmarked)", "hERG current change (%, negative = inhibition) at 10uM": -61.1},
      {"compound": "CCOC(=O)N1CCC(N2Cc3cccc(C(=O)Nc4ccc(N(CC)CC)cc4C)c3C2=O)CC1", "hERG current change (%, negative = inhibition) at 10uM": -7.16},
      {"compound": "COc1ccc2cc(C3(C)NC(=O)NC3=O)ccc2c1", "note": "(centres unmarked)", "hERG current change (%, negative = inhibition) at 10uM": -0.239},
      {"compound": "O=C(Nc1cc(C(F)(F)F)ccc1-n1cnc2ccccc21)c1ccccc1", "hERG current change (%, negative = inhibition) at 10uM": -32},
      {"compound": "CN(CC(=O)NCc1cccnc1)S(=O)(=O)c1ccc(F)cc1", "hERG current change (%, negative = inhibition) at 10uM": 21.3},
      {"compound": "NS(=O)(=O)c1ccc(NC(=O)/C=C/c2ccccc2Cl)cc1", "hERG current change (%, negative = inhibition) at 10uM": 9.54},
      {"compound": "COc1ccc(Br)cc1CN1CCN(C(=O)c2ccc(OC)c(OC)c2)CC1.O=C(O)C(=O)O", "hERG current change (%, negative = inhibition) at 10uM": -38.1},
      {"compound": "CCN(CC)Cc1c(C(=O)N/N=C/c2cccnc2)nnn1-c1nonc1N", "hERG current change (%, negative = inhibition) at 10uM": -10.9},
      {"compound": "CCOc1cc(CN2CCCC(C(=O)c3cccc(C(F)(F)F)c3)C2)ccc1O", "note": "(centres unmarked)", "hERG current change (%, negative = inhibition) at 10uM": -61.2},
      {"compound": "[Br-].c1ccc(-c2c[n+]3c(n2-c2ccccc2)CCC3)cc1", "hERG current change (%, negative = inhibition) at 10uM": -3.72},
      {"compound": "CCOC(=O)c1c(C)[nH]c(C)c1S(=O)(=O)NCC(=O)Nc1ccccn1", "hERG current change (%, negative = inhibition) at 10uM": 17.9},
      {"compound": "CCOC(=O)N1CCC(NC(=O)c2cc3c(-c4ccccc4F)nn(C)c3s2)CC1", "hERG current change (%, negative = inhibition) at 10uM": 13.5},
      {"compound": "Cc1cc(C)cc(NC(=O)C2CCN(S(=O)(=O)c3ccc4c(c3)NC(=O)C(C)S4)CC2)c1", "note": "(centres unmarked)", "hERG current change (%, negative = inhibition) at 10uM": 8.79},
      {"compound": "CCCOc1ccc(N2C(=O)CC(N3CCN(c4nc5ccccc5s4)CC3)C2=O)cc1", "note": "(centres unmarked)", "hERG current change (%, negative = inhibition) at 10uM": 8.46},
      {"compound": "COc1cccc(OC)c1C(=O)N1CCN(Cc2ccc3c(c2)OCO3)CC1", "hERG current change (%, negative = inhibition) at 10uM": -12},
      {"compound": "Cc1cc(C)c(NC(=O)Nc2ccccc2)c(C)n1", "hERG current change (%, negative = inhibition) at 10uM": 23.4},
      {"compound": "Cc1csc(Sc2ccc([N+](=O)[O-])cc2C(=O)OCC(=O)NC2CCCC(C)C2C)n1", "note": "(centres unmarked)", "hERG current change (%, negative = inhibition) at 10uM": -26.2},
      {"compound": "CCOc1ccc2c(C)nc(NC3=NC(C)(C)C=C(C)N3)nc2c1", "hERG current change (%, negative = inhibition) at 10uM": -45},
      {"compound": "O=C(Nc1nnc(-c2ccccc2Cl)s1)c1ccccc1F", "hERG current change (%, negative = inhibition) at 10uM": 10.9},
      {"compound": "CNC(=O)c1ccc(N(Cc2ccccc2C)S(C)(=O)=O)cc1", "hERG current change (%, negative = inhibition) at 10uM": -6},
      {"compound": "O=C1CN(C(=O)/C=C/c2ccc(Cl)cc2Cl)CCN1", "hERG current change (%, negative = inhibition) at 10uM": -19.2},
      {"compound": "COCCNC(=O)C(c1ccc(F)cc1)N(CCOC)C(=O)CCC(=O)Nc1nccs1", "note": "(centres unmarked)", "hERG current change (%, negative = inhibition) at 10uM": 0.0239},
      {"compound": "CCn1c(SCC(=O)Nc2nc(-c3ccc(C)cc3)cs2)nnc1-c1ccccc1", "hERG current change (%, negative = inhibition) at 10uM": -1.44},
      {"compound": "CC(C)OCCCn1c(=NC(=O)c2ccncc2)c(C#N)cc2c(=O)n3ccccc3nc21", "hERG current change (%, negative = inhibition) at 10uM": -74.2},
      {"compound": "CCN(CC(=O)Nc1ccc2c(c1)OCCO2)CC(=O)Nc1ccc2c(c1)OCO2", "hERG current change (%, negative = inhibition) at 10uM": 28},
      {"compound": "COc1ccc(O)c(CN2CCCC(N3CCN(c4ccccc4OC)CC3)C2)c1", "note": "(centres unmarked)", "hERG current change (%, negative = inhibition) at 10uM": -11},
      {"compound": "CCN(CC(=O)NCc1ccc(Cl)cc1)C(=O)c1cccc(S(=O)(=O)Nc2ccc(OC)cc2)c1", "hERG current change (%, negative = inhibition) at 10uM": -0.458},
      {"compound": "COc1ccc(C[C@H]2CN3C(=NC[C@@H]3Cc3ccc(O)cc3)N2C[C@H](C)NC(=O)c2ccc(C)c(Br)c2)cc1", "hERG current change (%, negative = inhibition) at 10uM": -77.9},
      {"compound": "COC(=O)c1ccccc1NC(=O)c1cc2nc(C3CC3)cc(C(F)(F)F)n2n1", "hERG current change (%, negative = inhibition) at 10uM": 9.42},
      {"compound": "Cc1cc(F)ccc1NCc1cc2c(cc1[N+](=O)[O-])OCO2.O=C(O)C(=O)O", "hERG current change (%, negative = inhibition) at 10uM": 7.77},
      {"compound": "O=C(NCCC1=CCCCC1)c1c(O)nc2ccccn2c1=O", "hERG current change (%, negative = inhibition) at 10uM": 0.215},
      {"compound": "CC(=O)NCCc1nc2cc(NC(=O)c3ccccc3)ccc2n1C", "hERG current change (%, negative = inhibition) at 10uM": -25.6}
    ]}
  ]
}
